Records with an inconclusive call do not appear. Calls of active or inactive are those of the source. Calls follow the shape of the dose curve; as a rule, active = well fitted inhibition curve with a large enough effect; inconclusive = small, poorly fitted or top-dose-only effect; inactive = no such curve, though single readings can be large or run the other way.
Experiment: Primary fluorescence-based thiol-reactive (MSTI) qHTS assay for identification of artifact compounds. (AID 1845221);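 also: thiol-reactive compounds lower the probe fluorescence signal; nearly all actives have a fitted effect of over 65% in size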
Conditions: MSTI thiol-reactivity probe, 1 h; series mostly up to 53.8 µM
Source text: PI: Alexander Tropsha Ph.D.
UNC Eshelman School of Pharmacy
University of North Carolina, Chapel Hill, North Carolina
Hits from high-throughput screening (HTS) of chemical libraries are often false positives due to their interference with the assay detection technology. In response to this problem, we generated the largest publicly available library of chemical liabilities and developed a free webtool to predict HTS artifacts, both of which are described herein. More specifically, we generated, curated, and integrated HTS datasets for thiol reactivity, redox activity, and luciferase (firefly and nano) activity. Using these curated datasets, we developed and validated several Quantitative Structure-Interference Relationship (QSIR) models to predict nuisance behavior. […] These models were employed for virtual profiling of the National Center for Advancing Translational Science's (NCATS) in-house library, and 256 compounds for each assay were selected for the experimental validation of nuisance behavior. The BA for these external predictions ranged from 58 to 78% for compounds within the applicability domains of the models. […] The models developed in this study, along with aggregation models previously developed by our group (SCAM Detective) were implemented in "Liability Predictor," an online tool which may be used as part of chemical library design or for triaging HTS hits. Both the models and the curated datasets are publicly available at https://liability.mml.unc.edu/.
SEQUENCE No. (e.g., 1, 2, 3, etc.); […] (e.g., Cells, Incubation, Reagent, etc.); VALUE; DESCRIPTION.
1; Reagent; 4 uL; […].
2; Compounds and control; 16 nL; Kalypsis pin tool (Wako USA) equipped with a 1536-well pin head.
4; Detection; Fluorescence, ViewLux microplate reader, 525 nm excitation, 598 nm emission.
NOTES (numbers refer to Sequence numbers above)
1. Assays determining (E)-2-(4-mercaptostyryl)-1,3,3-trimethyl-3H-indol-1-ium (MSTI) reactivity were performed as previously described in the literature with modifications for the quick identification of compounds reacting with thiol. In brief, 4 uL of MSTI or positive control Acetyl-MSTI (final concentrations of 4 uM and 4 uM, respectively) in assay buffer (2% DMSO in 1X PBS pH 7.4) was dispensed into all wells of a 1536-well assay plate (solid-bottom black plate; Greiner Bio One, Monroe, NC).
2. A Wako Pin-tool (Wako Automation, Richmond, VA) was used to transfer 16 nL of compounds (consisting of 7-plates in qHTS format, final concentration range 18.3 nM to 114 uM) or control MLS001163887 (final concentration range 1.22 nM to 40 uM).
3. Plates were centrifuged (121xg, 15 seconds) and incubated for 1 hour at room temperature protected from light.
4. Samples were read for fluorescence (Ex/Em = 525(20)/598(25) nm) on a ViewLux CCD imager (PerkinElmer). Data were normalized to Acetyl-MSTI (0% activity) and MSTI (100% activity) and the resulting percent inhibition data were fitted to a 4-parameter Hill equation using NCATS in-house software.

Row | Structure (SMILES) | outcome
1 | CCOC(=O)c1ncn2c1CN(C)C(=O)c1c(I)cccc1-2 | inactive
2 | C[C@]12CC[C@H](O)CC1=CC[C@@H]1[C@@H]2CC[C@]2(C)C(=O)CC[C@@H]12 | inactive
3 | O=C(N[C@@H]1N=C(c2ccccc2F)c2cccc3c2N(CC3)C1=O)c1cc2ccccc2[nH]1 | inactive
4 | O=C(O)CCCCCCNC1c2ccccc2CCc2ccccc21 | inactive
5 | COc1ccc2c(C(=O)c3ccc(Cl)cc3)c(C)n(CC(=O)O)c2c1 | inactive
6 | CC[C@H]1C[C@H]2[C@@H]3CCC4=CC(=O)CC[C@@H]4[C@H]3CC[C@]2(C)[C@H]1O | inactive
7 | CCCC[N+]1(C)[C@@H]2CC(OC(=O)[C@H](CO)c3ccccc3)C[C@H]1[C@@H]1O[C@@H]12 (stereo partly drawn) | inactive
8 | CCOC(=O)c1cncn1C(C)c1ccccc1 (stereo not drawn) | inactive
9 | CCOC(=O)NC(C)(C)Cc1ccc(Cl)cc1 | inactive
10 | CCCCC1C(=O)NC(=O)N(C2CCCCC2)C1=O (stereo not drawn) | inactive
11 | Cc1nnc2n1-c1sc(CCc3ccc(CC(C)C)cc3)cc1C(c1ccccc1Cl)=NC2C (stereo not drawn) | inactive
12 | CCCOC(=O)Cc1ccc(OCC(=O)N(CC)CC)c(OC)c1 | inactive
13 | O=C(N[C@H]1N=C(c2ccccc2F)c2cccc3c2N(CC3)C1=O)c1cc2ccccc2[nH]1 | inactive
